Bioassay records (PubChem BioAssay)
In the library only some 5.3% were active in any assay of this set; here they are far more common.
Vaccinia Venus: qHTS for Stage-Specific Inhibitors of Vaccinia Orthopoxvirus: Venus Reporter Primary qHTS | hit rate 0.46% among 330,000 | Vaccinia virus Venus reporter expression, fluorescence | Potency, µM (doses to about 36.5 µM), inactives show top-dose activity change, negative = inhibition, most hits filed as inhibitors | AID 720580, 2013; calls by dose curve; tested in A549 cells; further: nearly all actives have a fitted effect of over 30% in size
MARV entry inh: qHTS for inhibitors of binding or entry into cells for Marburg Virus; AID 540276, 2011; hit rate 1.8% among 300,000; Marburg virus pseudotyped entry inhibition, cell reporter; Potency, µM (doses to about 37.8 µM), for the others: at the highest dose activity change, negative = inhibition, hits mostly inhibitors; calls by dose curve; tested in HEK293 cells
HCV inhibitor: qHTS Assay for Inhibitors of Hepatitis C Virus (HCV) | Huh7.5.1 HCVcc-Cre infection, luciferase reporter, 44 h | Potency, µM (doses to about 41.8 µM), without a hit: at the top dose activity change, negative = inhibition, usual class: inhibitors | hit rate 3.4% among 340,000 | AID 651820, 2012; active means well fitted inhibition curve with a large enough effect; inconclusive means small, poorly fitted or top-dose-only effect, or another doubt; inactive means no such curve, though single readings can be large or run the other way
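Cells seeded at 1,000/well and cultured 4 h, then compounds added followed by HCVcc-Cre virus (~0.5 moi). After 44 h further culture, luciferase substrate was added, plates held 15 min at room temperature, and luminescence read for 15 sec.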
VACV mCherry inh: qHTS for Stage-Specific Inhibitors of Vaccinia Orthopoxvirus: mCherry Reporter Primary qHTS; Potency, µM (series often up to 36.5 µM), for inactives: at the top dose activity change, negative = inhibition, hits mostly inhibitors; Vaccinia virus mCherry reporter infection, fluorescence; hit rate 0.63% among 310,000; AID 720579, 2013; calls by dose curve; tested in A549 cells; further: nearly all actives have a fitted effect of over 35% in size
LASV entry inh: qHTS for Inhibitors of binding or entry into cells for Lassa Virus. Lassa virus pseudotype entry inhibition, cell reporter. AID 540256, 2011. Potency, µM (doses to about 37.9 µM), inactives show top-dose activity change, negative = inhibition, hits mostly inhibitors. hit rate 1.2% among 300,000; calls by dose curve; tested in HEK293 cells; further: nearly all actives have a fitted effect of over 50% in size
FMDV inh: High Throughput Screening for Foot and Mouth Disease Virus Antivirals | FMDV antiviral cell-based qHTS | Potency, µM (highest dose often 57.9 µM), for inactives: at the highest dose activity change, negative = inhibition, usual class: inhibitors | hit rate 1.2% among 410,000 | AID 1159524, 2015; calls by dose curve; tested in HEK293T cells; further: read-out not given here; nearly all actives have a fitted effect of over 45% in size
* marks the source's active call; other numbers are inactive results; i = inactive; ? = inconclusive; · = no result shown; ! = a repeat was not active; [ ] = remark or other dose. On the % scale 0 is the no-effect control and ±100 the full control effect; potency means the concentration at half of the fitted maximal effect.

SMILES	Vaccinia Venus	MARV entry inh	HCV inhibitor	VACV mCherry inh	LASV entry inh	FMDV inh
CCc1cccc(Nc2c([N+](=O)[O-])cc(C(=O)N3CC(=O)Nc4ccccc43)cc2[N+](=O)[O-])c1	-18%	-38%	14µM*	-3%	?	?
O=C(C1=C[C@H](c2ccc3c(c2)OCO3)C[C@H](OCCCCO)O1)N1CCN(Cc2ccc3c(c2)OCO3)CC1	-19%	·	-26%	?	·	0%
COCCNC(=O)CN1CCC(NC(=O)Nc2ccc(C(F)(F)F)cc2)CC1	·	19%	11µM*!	·	17%	7%
c1c2c(cc3sc(N4CCCCC4)nc13)OCO2	-10%	?	-12%	-19%	6.3µM*	-39%
COc1ccc(S(=O)(=O)N2CCOC2CNC(=O)C(=O)NCCc2c[nH]c3ccccc23)cc1C (centres undefined)	?	?	11µM*	?	?	?
CCN(CC)C(=O)c1sc(N)c(C(=O)OC(C)C)c1C	·	-3%	17%	·	-3%	21%
Cc1nc(CC(=O)NCC2Cc3cc(F)cc(-c4ccc(F)c(C)c4)c3O2)cs1 (centres undefined)	-4%	·	·	-10%	·	-5%
O=C(Nc1nc(-c2ccccc2)cs1)c1ccc(N2CCOCC2)c([N+](=O)[O-])c1	?	?	3.5µM*	?	?	?
COCCCNC1=C(Cl)C(=O)c2ccccc2C1=O	-20%	-22%[46.1 µM]	-15%	?	25%[46.1 µM]	4%
O=C1C2C3C=CC(C4CC34)C2C(=O)N1/N=C/c1ccc(-c2ccc([N+](=O)[O-])cc2)o1 (centres undefined)	1%	-1%[46.1 µM]	12%	-28%	1%	?
CCN(CC)S(=O)(=O)c1cc(NC(=O)c2ccc(-n3cncn3)c([N+](=O)[O-])c2)ccc1C	?	?	11µM*	-19%	?	13µM*
Cc1ccccc1S(=O)(=O)Cc1ccc(C(=O)N2CCN(c3cccc(C)c3C)CC2)o1	?	?	5µM*	-28%	3.5µM*	25µM*
O=C(Nc1ccc2oc(-c3ccccc3)nc2c1)c1ccc2c(c1)OCCO2	·	?	10µM*	·	-2%	?
Cc1cccc(CN2C(=O)/C(=C\c3ccc(C(=O)NCCN4CCOCC4)cc3)Sc3ccccc32)c1	-26%	?	?	-4%	?	40µM*
Clc1cccc(-c2ccc(-c3nc4ccccn4c3NCc3ccccc3)cc2)c1	?	·	14µM*	?	·	-21%
O=C(CNC(=S)N(Cc1ccccc1F)C1CCCCC1)NCC1CCCO1 (centres undefined)	?	?	-13%	-28%	4.5µM*	0%
CS(=O)(=O)CCNCc1nc(-c2ccc3ncnc(Nc4ccc(F)c(Cl)c4)c3c2)cs1	·	·	·	·	-15%	·
CCOc1ccc(C(C)=O)cc1CN1C(=O)C(=O)N(CC)C1=O	-2%	?	-20%	i	15%[46.1 µM]	14µM*
CCOC(=O)C1C(=O)N(C)C2(C)CC1c1ccccc1O2 (centres undefined)	-7%	9%	7%	-11%	13%	-22%
CN1CCN(C(=O)c2ccc(CSc3ccc(Cl)cc3)cc2)CC1	-10%	?	?	-9%	8%	?
COc1ccc2[nH]c3c(c2c1)CCN1C(=O)C(CC(=O)NCc2ccco2)C[C@H](C(=O)N2CCCCC2)[C@@]31C (some centres undefined)	-8%	·	-17%	i	·	-20%
C#CCOC(=O)c1ccccc1C(=O)OCC#C	-1%	15%	6%	·	5%	7%
COc1cc(-c2coc3c(C(=O)NCc4ccc(OC)c(OC)c4)cccc23)ccc1O	?	·	·	16µM*	·	18µM*
Cc1nc([N+](=O)[O-])c(Sc2nc3ccccc3n2C)n1Cc1ccccc1	-13%	?	13µM*	-17%	?	25µM*
COc1ccc(OC)c(-c2cc(C(=O)Nc3c(C)nn(Cc4ccc(C)cc4)c3C)no2)c1	-30%	-19%[46.1 µM]	·	-31%	4%[46.1 µM]	?
SMILES	Vaccinia Venus	MARV entry inh	HCV inhibitor	VACV mCherry inh	LASV entry inh	FMDV inh
CC(CCC(C)[n+]1cccc(C#N)c1)[n+]1cccc(C#N)c1 (centres undefined)	-6%	·	·	39%	·	·
Cc1ccc(C(=O)Nc2ccc(S(=O)(=O)O)c3cc(S(=O)(=O)O)cc(S(=O)(=O)O)c23)cc1NC(=O)c1cccc(NC(=O)Nc2cccc(C(=O)Nc3cc(C(=O)Nc4ccc(S(=O)(=O)O)c5cc(S(=O)(=O)O)cc(S(=O)(=O)O)c45)ccc3C)c2)c1	-17%	3.1µM*	·	-12%	8.9µM*	-12%
CC1(C(=O)N/N=C/c2c(F)c(F)c(F)c(F)c2F)CC1(Cl)Cl (centres undefined)	1%	?	11µM*	-7%	?	-22%
CC(C)CC[n+]1ccccc1/C=C/c1ccc(N(C)C)cc1	i	?	5µM*	i	?	?
CCCCCOc1ccc2oc(=O)c3c(c2c1)CCCN3C(=O)CN1CCCC(C(=O)OCC)C1 (centres undefined)	?	?	?	?	9.2µM*	?
CCCC(=O)OCCNc1cc(Sc2nccn2C)c2nonc2c1[N+](=O)[O-]	-8%	?	?	-23%	?	35µM*
COC(=O)c1c(NC(=O)COc2c(C)cccc2C)sc2c1CCCC2	8%	·	·	-6%	17%[46.1 µM]	-29%
CCC(C)c1ccccc1OCCCCN1CCCC1 (centres undefined)	-18%	?	?	i	?	?
Cc1ccc(CNc2nc3ccccc3n2C)cc1	·	·	-25%	·	·	1%
Cn1c(NCCO)nc2c1c(=O)n(Cc1cccc(F)c1)c(=O)n2C	8%	3%[46.1 µM]	·	-4%	?	-11%
CCOC(=O)C1CCCN(Cc2nc(N)nc(Nc3ccc(Cl)cc3)n2)C1 (centres undefined)	-23%	7.1µM*	?	-21%	-8%	28µM*
C=CCn1c(COc2ccc3c(c2)CCCC3)nnc1SCC(=O)Nc1cccc(SC)c1	·	?	11µM*	·	-12%	-26%
Cc1oc(-c2ccc(Cl)cc2)nc1CS(=O)CC(=O)NCCCN1CCOCC1 (centres undefined)	·	·	5%	·	·	-5%
CCCCNC(=O)COC(=O)c1c2c(nc3ccccc13)/C(=C\c1cccs1)CC2	?	?	2.8µM*	-29%	?	33%
O=C(Nc1ccccc1F)c1nc(S(=O)(=O)Cc2ccccc2F)ncc1Cl	?	?	·	i	?	?
Cc1ccc(-c2cc(C(=O)N/N=C/c3c(C)nn(-c4ccccc4)c3C)[nH]n2)cc1	·	-2%	?	·	·	·
O=C(CCc1nc2ccccc2c(=O)[nH]1)N1CCN(C/C=C/c2ccccc2)CC1	·	-19%	?	·	0%	20µM*
O=C(NCc1cccs1)C1CCN(c2ccc(S(=O)(=O)N3CCOCC3)cc2Cl)CC1	-29%	1.1µM*!	11%	i	?	-12%
COCCC(=O)NCC1Cc2cc(Cl)cc(-c3ccc4[nH]ccc4c3)c2O1 (centres undefined)	-4%	·	·	-9%	·	1%
CCN(CC)c1nc(Nc2ccccc2)nc(Oc2ccc(=O)n(C)n2)n1	·	?	?	·	15%	?
CC1CCCN(S(=O)(=O)c2ccc(NC(=O)c3nc(SC(C)C)ncc3Cl)cc2)C1 (centres undefined)	-11%	?	·	-23%	-3%[46.1 µM]	-5%
